Assay results: PubChem BioAssay (Tox21)
Records with an inconclusive call do not appear. Where a call stands in place of a potency, no number is given. Calls of active or inactive are those of the source. Unless noted, calls follow the shape of the dose curve; as a rule, active = well fitted curve in the direction sought with a large enough effect in the repeat runs; inconclusive = weak or mixed curves; inactive = no such curve, though single readings can be large; an effect the other way counts as inactive or inconclusive.

Columns and labels:
[1] = qHTS assay to identify aromatase inhibitors - cell viability counter screen (AID 743084);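 also: cells stimulated with testosterone during compound exposure; nearly all actives have a fitted effect of over 55% in size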; also: potency is read from the fitted curve at half-maximal effect
[2] = biological target: Aryl hydrocarbon receptor (Homo sapiens) (UniProt P35869); test: qHTS assay to identify small molecule that activate the aryl hydrocarbon receptor (AhR) signaling pathway (AID 743085); also: nearly all actives have a fitted effect of over 15% in size; also: potency is read from the fitted curve at half-maximal effect;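 as to activation: HG2L7.5c1 human HepG2 liver cells with stably integrated DRE-driven firefly reporter; series mostly up to about 70 µM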
Procedure, shortened: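 Measured in HG2L7.5c1 cells: CellTiter-Fluor signal (30 min incubation, 37C) for viability, then luciferase luminescence (30 min, room temperature). Compound contact time was 24 h at 37C, following a 5 h pre-incubation.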

[3] = qHTS assay to identify small molecule that activate the aryl hydrocarbon receptor (AhR) signaling pathway - cell viability counter screen (AID 743086); also: nearly all actives have a fitted effect of over 45% in size; also: potency is read from the fitted curve at half-maximal effect
Procedure, shortened: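 Cytotoxicity counter screen: CellTiter-Fluor signal (30 min, 37 C) in 4000 HepG2 cells/well carrying the DRE-luciferase reporter, following 24 h compound exposure at 37 C.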

[4] = biological target: Peroxisome proliferator-activated receptor gamma (Homo sapiens) (UniProt P37231); test: qHTS assay to identify small molecule agonists of the peroxisome proliferator-activated receptor gamma (PPARg) signaling pathway (AID 743094; active = well fitted activation curve with a large enough effect in the signal ratio in the repeat runs, not every such curve was filed as active; the % refers to the signal ratio)
Procedure, shortened: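 Cell-based bla reporter, HEK293H background, PPARg-driven UAS. Pre-incubation 5 h, 37C, 5% CO2. Compound 17 h, 37C. Substrate 1 h RT; fluorescence.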

[5] = qHTS assay to identify small molecule antagonists of the peroxisome proliferator-activated receptor gamma (PPARg) signaling pathway - cell viability counter screen (AID 743194); also: nearly all actives have a fitted effect of over 55% in size; also: potency is read from the fitted curve at half-maximal effect
Procedure, shortened: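 Viability was measured as CellTiter-Glo luminescence in GeneBLAzer PPARg UAS-bla HEK293H cells. These cells had been exposed 17 h at 37 C to compounds together with rosiglitazone at 50 nM final, with the beta-lactamase readout taken in the same wells.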

[6] = qHTS assay for small molecule agonists of the antioxidant response element (ARE) signaling pathway (AID 743202; active = well fitted activation curve with a large enough effect in the signal ratio in the repeat runs, not every such curve was filed as active; the % refers to the signal ratio)
Procedure, shortened: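 After 16 hours of compound treatment at 37 C, HepG2 cells with a stably integrated ARE-driven beta-lactamase reporter were loaded 2 hours at room temperature with LiveBLAzer B/G FRET substrate and fluorescence intensity measured.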

[7] = qHTS assay for small molecule agonists of the antioxidant response element (ARE) signaling pathway - cell viability counter screen (AID 743203; calls by dose curve; also: nearly all actives have a fitted effect of over 55% in size; also: potency is read from the fitted curve at half-maximal effect)
Procedure, shortened: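 Measured in the same wells as the beta-lactamase ARE reporter, this read-out is CellTiter-Glo luminescence from HepG2 ARE-bla cells given compounds for 16 hrs.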

[8] = qHTS assay for small molecule activators of the heat shock response signaling pathway - cell viability counter screen (AID 743209); also: nearly all actives have a fitted effect of over 50% in size; also: potency is read from the fitted curve at half-maximal effect
Procedure, shortened: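 Same-well multiplex: after 2.5 h room-temperature incubation with LiveBLAzer B/G substrate and fluorescence reading, CellTiter-Glo reagent was added to HSE-bla HeLa cells that had received compound for 5 h at 37 C; luminescence read after 30 min.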

[9] = qHTS assay for small molecule activators of the heat shock response signaling pathway (AID 743210; active = well fitted activation curve with a large enough effect in the signal ratio in the repeat runs, with a control signal flat, not every such curve was filed as active; the % refers to the signal ratio; also: potency is read from the fitted curve at half-maximal effect; as to activation: series mostly up to about 63 µM)
Procedure, shortened: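 Compound exposure lasted 5 h at 37 C in HeLa cells carrying a heat-shock-element-driven beta-lactamase reporter. Read-out: fluorescence intensity after 2.5 h room-temperature loading with LiveBLAzer B/G FRET substrate.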

Chain of Aryl hydrocarbon receptor (Homo sapiens) (P35869 whole entry, looked up): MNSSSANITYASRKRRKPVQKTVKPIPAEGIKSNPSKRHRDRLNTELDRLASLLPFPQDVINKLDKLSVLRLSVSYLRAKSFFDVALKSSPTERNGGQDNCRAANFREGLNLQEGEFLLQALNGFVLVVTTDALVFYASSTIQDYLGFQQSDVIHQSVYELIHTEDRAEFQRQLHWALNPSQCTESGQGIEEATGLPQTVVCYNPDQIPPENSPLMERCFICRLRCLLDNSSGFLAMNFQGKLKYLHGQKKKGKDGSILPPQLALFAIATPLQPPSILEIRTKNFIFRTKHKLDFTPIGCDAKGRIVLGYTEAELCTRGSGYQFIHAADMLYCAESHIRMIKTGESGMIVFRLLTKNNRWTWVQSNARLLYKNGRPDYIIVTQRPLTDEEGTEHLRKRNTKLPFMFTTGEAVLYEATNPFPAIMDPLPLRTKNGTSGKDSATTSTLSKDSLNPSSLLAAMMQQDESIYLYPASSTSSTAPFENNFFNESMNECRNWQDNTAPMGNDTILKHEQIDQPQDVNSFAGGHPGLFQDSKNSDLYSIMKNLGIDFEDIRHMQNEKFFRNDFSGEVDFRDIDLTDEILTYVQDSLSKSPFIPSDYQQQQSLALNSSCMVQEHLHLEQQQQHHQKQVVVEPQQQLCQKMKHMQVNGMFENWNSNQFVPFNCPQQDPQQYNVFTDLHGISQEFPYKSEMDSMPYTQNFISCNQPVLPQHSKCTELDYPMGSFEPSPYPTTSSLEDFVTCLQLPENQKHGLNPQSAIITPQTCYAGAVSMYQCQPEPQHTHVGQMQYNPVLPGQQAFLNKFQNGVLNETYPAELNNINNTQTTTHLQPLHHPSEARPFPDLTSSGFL
Chain of Peroxisome proliferator-activated receptor gamma (Homo sapiens) (P37231 whole entry, looked up): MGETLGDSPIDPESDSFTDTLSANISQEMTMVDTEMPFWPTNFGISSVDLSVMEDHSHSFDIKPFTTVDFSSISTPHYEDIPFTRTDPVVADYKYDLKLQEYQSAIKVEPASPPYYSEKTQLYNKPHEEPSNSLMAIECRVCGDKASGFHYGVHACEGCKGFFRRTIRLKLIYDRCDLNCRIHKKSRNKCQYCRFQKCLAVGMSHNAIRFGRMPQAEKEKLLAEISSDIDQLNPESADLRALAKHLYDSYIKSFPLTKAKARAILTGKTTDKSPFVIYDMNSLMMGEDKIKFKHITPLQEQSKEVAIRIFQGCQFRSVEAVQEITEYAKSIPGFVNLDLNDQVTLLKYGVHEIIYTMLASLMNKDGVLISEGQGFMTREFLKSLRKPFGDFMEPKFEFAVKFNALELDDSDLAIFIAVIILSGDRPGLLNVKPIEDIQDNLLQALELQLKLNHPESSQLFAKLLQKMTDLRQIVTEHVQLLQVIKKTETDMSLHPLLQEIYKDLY

**Q.** With `NC(=S)NC(N)=S` as the molecule, how does the Potency [1] read?
**A.** The Potency was “inactive”.

**Q.** What about the Potency [2] of the same molecule?
**A.** Its Potency is “inactive”.

**Q.** And the Potency [3]?
**A.** Its Potency is “inactive”.

**Q.** And the Potency [4]?
**A.** The Potency was “inactive”.

**Q.** What about the Potency [5] of the same molecule?
**A.** Its Potency is “inactive”.

**Q.** What about the Potency [6] of the same molecule?
**A.** Its Potency is “inactive”.

**Q.** What about the Potency [7] of the same molecule?
**A.** Its Potency is “inactive”.

**Q.** And the Potency [8]?
**A.** Its Potency is “inactive”.

**Q.** And the Potency [9]?
**A.** The Potency was 34.7 µM (active).

**Q.** For `COC(C)=O`, which Potency [1] is on record?
**A.** Its Potency is “inactive”.

**Q.** What about the Potency [2] of the same molecule?
**A.** Its Potency is “inactive”.

**Q.** What about the Potency [3] of the same molecule?
**A.** The Potency was “inactive”.

**Q.** And the Potency [4]?
**A.** Its Potency is “inactive”.

**Q.** What about the Potency [5] of the same molecule?
**A.** The Potency was “inactive”.

**Q.** And the Potency [6]?
**A.** Its Potency is “inactive”.

**Q.** And the Potency [7]?
**A.** Its Potency is “inactive”.

**Q.** And the Potency [8]?
**A.** Its Potency is “inactive”.

**Q.** What about the Potency [9] of the same molecule?
**A.** Its Potency is “inactive”.

**Q.** Which results are given for `CC(C)NC[C@@H](O)COc1ccc(CC(N)=O)cc1`?
**A.** Potency [1]: inactive; Potency [2]: inactive; Potency [3]: inactive; Potency [4]: inactive; Potency [5]: inactive; Potency [6]: inactive; Potency [7]: inactive; Potency [8]: inactive; Potency [9]: inactive

**Q.** What does the source list for `O=C(O)c1cc(O)c2ccccc2c1O`?
**A.** Potency [1]: 15.4 µM (active); Potency [2]: 4.86 µM (active); Potency [3]: 54.5 µM (active); Potency [4]: inactive; Potency [5]: 49 µM (active); Potency [7]: 30.6 µM (active); Potency [8]: 21.9 µM (active)

**Q.** For `CC(C)(C)c1ccc(C(O)CCCN2CCC(C(O)(c3ccccc3)c3ccccc3)CC2)cc1` (configuration not stated), which Potency [1] is on record?
**A.** Its Potency is “inactive”.

**Q.** What about the Potency [2] of the same molecule?
**A.** Its Potency is “inactive”.

**Q.** What about the Potency [3] of the same molecule?
**A.** The Potency was “inactive”.

**Q.** What about the Potency [4] of the same molecule?
**A.** Its Potency is “inactive”.

**Q.** What about the Potency [5] of the same molecule?
**A.** The Potency was 13.3 µM (active).

**Q.** And the Potency [7]?
**A.** The Potency was 11.9 µM (active).

**Q.** What about the Potency [8] of the same molecule?
**A.** Its Potency is 21.1 µM (active).

**Q.** Which results are given for `CCc1ccc(Br)cc1`?
**A.** Potency [1]: inactive; Potency [2]: inactive; Potency [3]: inactive; Potency [4]: inactive; Potency [5]: inactive; Potency [6]: inactive; Potency [7]: inactive; Potency [8]: inactive; Potency [9]: inactive

**Q.** What does the source list for `NC(=O)c1cccc([N+](=O)[O-])c1`?
**A.** Potency [1]: inactive; Potency [2]: inactive; Potency [3]: inactive; Potency [4]: inactive; Potency [5]: inactive; Potency [6]: inactive; Potency [7]: inactive; Potency [8]: inactive; Potency [9]: inactive

**Q.** What does the source list for `CCC(CC)C(C)CCOC(C)=O` (configuration not stated)?
**A.** Potency [1]: inactive; Potency [2]: inactive; Potency [3]: inactive; Potency [4]: inactive; Potency [5]: inactive; Potency [6]: inactive; Potency [7]: inactive; Potency [8]: inactive; Potency [9]: inactive

**Q.** What does the source list for `C[Si](Cl)(c1ccccc1)c1ccccc1`?
**A.** Potency [1]: inactive; Potency [2]: inactive; Potency [3]: inactive; Potency [4]: inactive; Potency [5]: inactive; Potency [7]: inactive; Potency [8]: inactive; Potency [9]: inactive

**Q.** For `Nc1ccc(Oc2ccc(Cl)cc2)cc1`, which Potency [1] is on record?
**A.** Its Potency is “inactive”.

**Q.** What about the Potency [2] of the same molecule?
**A.** The Potency was “inactive”.

**Q.** What about the Potency [3] of the same molecule?
**A.** The Potency was “inactive”.

**Q.** And the Potency [4]?
**A.** The Potency was “inactive”.

**Q.** And the Potency [5]?
**A.** Its Potency is “inactive”.

**Q.** What about the Potency [7] of the same molecule?
**A.** Its Potency is “inactive”.

**Q.** What about the Potency [8] of the same molecule?
**A.** Its Potency is “inactive”.

**Q.** What about the Potency [9] of the same molecule?
**A.** The Potency was “inactive”.

**Q.** What does the source list for `C=Cc1cccc(C)c1`?
**A.** Potency [1]: inactive; Potency [2]: inactive; Potency [3]: inactive; Potency [4]: inactive; Potency [5]: inactive; Potency [7]: inactive; Potency [8]: inactive; Potency [9]: inactive
